Compound activity from PubChem.
Hits are enriched below; roughly 2.2% of the tested compounds scored in any of these assays.
Mito fusion yeast: blocks mitochondrial division or promotes mitochondrial fusion; 0.23% of 320,000 active; Potency, µM (top dose mostly 46.1 µM), for the others: at the highest dose growth rescue (activation), usual class: activators; S. cerevisiae fusion-defective mutant growth rescue, CellTiterGlo 48 h; note: % of control where 0% means no effect; nearly all actives have a fitted effect of over 45% in size
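Compounds are tested for their ability to restore growth of mitochondrial fusion-defective yeast strains at non-permissive 37C in YPEG medium over 48 hours. Viability is quantified by luciferase luminescence.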
Abeta yeast res: A-beta toxicity reversal in yeast. 0.063% of 410,000 active. Potency, µM (series often up to 46.1 µM), actives largely listed as activators. AID 1347071. yeast expressing A-beta42, growth rescue, OD600, 48 h; response scale: 0% DMSO, 100% iron-clioquinol control; note: nearly all actives have a fitted effect of over 55% in size
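Yeast A-beta toxicity model in growth medium with pinned compounds, 48 h at 30 C; growth read as absorbance at 600 nm. Normalized to FeCl3/clioquinol equimolar mix (positive) and DMSO (negative).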
FUS suppressor: FUS proteinopathy suppression in yeast; S. cerevisiae FUS-expressing, growth rescue, OD600, 24 h; Potency, µM (series often up to 76.6 µM), hits mostly activators; 0.24% of 390,000 active;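 note: plate controls were DMSO vehicle for no effect and reference control for full effect; nearly all actives have a fitted effect of over 55% in size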
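Steps: raffinose overnight preculture; dilution to OD 0.005 in 2% galactose minimal medium; compound addition (concentration series); 24hr at 30C, 99% humidity; absorbance read at 600 nm.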
TDP43 rescue: rescues yeast growth from TDP-43 toxicity. TDP-43 expressing yeast growth rescue, BacTiter-Glo, 24 h. Potency, µM (top dose mostly 46.1 µM), for the others: at the top dose growth rescue (activation), usual class: activators. 1.8% of 410,000 active. AID 652104; note: % of control where 0% means no effect; nearly all actives have a fitted effect of over 50% in size
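Yeast expressing TDP-43 (pregrown in raffinose, seeded at OD600=0.02 in galactose medium) exposed to compounds 24 hr at 30 deg C. Growth read by BacTiter-Glo luminescence; rescue of toxicity appears as increased signal.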
aSyn rescue: inhibitors of alpha-synuclein toxicity in yeast; Yeast expressing alpha-synuclein, growth rescue, BacTiter-Glo, 24 h; 0.14% of 370,000 active; Potency, µM (top dose mostly 46.1 µM), without a hit: at the top dose growth rescue (activation), usual class: activators; note: % of control where 0% means no effect; nearly all actives have a fitted effect of over 65% in size
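Galactose-induced alpha-syn yeast (OD600=0.02, raffinose-pregrown) + pinned cpd, 24 hr, 30 deg C; growth by BacTiter-Glo luminescence. Growth restoration scores as activation.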
An asterisk follows results filed as active; i = inactive; ? = inconclusive; / = no result shown; [ ] = another dose, or the depositor's remark. Calls come from the whole dose curve; as a rule, active = well fitted curve in the direction sought with a large enough effect; inconclusive = small, poorly fitted or top-dose-only effect, or another doubt; inactive = no such curve, though single readings can be large; an effect the other way counts as inactive or inconclusive. Potency is the fitted concentration of half-maximal effect.

SMILES | Mito fusion yeast | Abeta yeast res | FUS suppressor | TDP43 rescue | aSyn rescue
O=C(CSc1oc(-c2ccco2)nc1S(=O)(=O)c1ccc(Cl)cc1)c1ccc(Cl)cc1 | / | i | ? | 3.5% | /
CCc1cccc(NC(=O)c2c(C)oc3nc(C)nc(N4CCCC4)c23)c1 | / | i | i | 16.5% | /
CC(C)C[C@H](NC1(C(=O)NCCc2c[nH]c3ccccc23)CCN(C)CC1)C(=O)NCCCc1ccccc1 | / | / | i | / | /
CCOc1ccc(CC(=O)NCCc2sc(-c3cccc(F)c3)nc2C)cc1 | / | i | i | ? | /
O=C(OCC(=O)c1cccc2ccccc12)c1ccc(CO)cc1 | 3.2% | i | i | 14.1µM* | 16.5%
Cc1ccc(C)c(N2CCN(C(=O)CN3CCSc4ccccc43)CC2)c1 | / | ? | i | 25.1µM* | ?
Cc1ccc(CC(SCc2ccccc2)C(=O)O)cc1C (stereo not given) | 10.2% | i | i | 11.2µM* | 7.4%
CC(=O)Nc1ccc(OCc2cccc([N+](=O)[O-])c2)cc1 | -11.6% | i | i | ? | 5.2%
O=S(=O)(c1ccccc1F)N1CCN(c2nc(-c3cccnc3)nc3ccccc23)CC1 | ? | i | i | -15.9% | 4.1%
Cc1ccc(SCC(=O)c2c(C)nc3ccccn23)cc1 | 0.1% | i | i | -15.8%[0.397 µM] | -0.6%
O=C(COc1ccccc1F)Nc1ccc(Cl)c(-c2nc3ccccc3[nH]2)c1 | / | i | ? | 35.5µM* | /
O=c1[nH]c(C2CCCN(S(=O)(=O)c3ccccc3Cl)C2)nc2c1nnn2Cc1ccc(OC(F)(F)F)cc1 (stereo not given) | / | i | i | -6.0% | /
O=C1C[C@@H](O)[C@H](O)c2cccc(O)c21 | / | / | i | / | /
c1ccc(-c2csc(-n3cnnn3)n2)cc1 | 1.9% | i | i | 11.2µM* | 1.4%
c1cncc(-c2nnc(SCc3nc4ccccc4[nH]3)o2)c1 | 4.9% | i | i | 0.7% | -16.3%
CN(C)c1ccc(/C=C2\SC(N3CCCCC3)=NC2=O)cc1 | -5.1% | i | i | 22.4µM* | -0.4%
COc1ccc(C(=O)NCc2ccccc2)cc1Br | 0.0% | i | i | ? | 8.1%
O=C(C1COc2ccccc2O1)N1CCN(c2nc3ccccc3s2)CC1 (stereo not given) | 1.3% | i | i | 11.2µM* | 7.1%
S=C(NCCc1ccccc1)NCc1cccc(Cl)c1 | -5.3% | 15.8µM* | i | 22.6% | 4.0%
Cc1ccc([N+](=O)[O-])cc1S(=O)(=O)N(C(=O)c1ccncc1)c1ccc2oc3c(c2c1)CCCC3 | 12.6µM* | i | / | -15.8% | 21.6%
O=C(c1cnc2c(c1)COc1ccccc1-2)c1ccccc1O | / | i | i | ? | /
Fc1ccc(CSc2nnc(-c3cccnc3)o2)cc1 | 4.9% | i | i | ? | 1.8%
Cc1cc(-c2csc(N)n2)c(C)n1Cc1ccco1 | 6.7% | i | 28.2µM* | -11.4% | -7.1%
N#C/C(=C\c1ccccn1)c1nc2ccccc2s1 | 20.2% | ? | i | 17.8µM* | 12.8%
O=C(CSc1cc(Cl)ccc1Cl)Nc1ccc(N2CCOCC2)cc1 | ? | i | i | 15.8µM* | 0.1%
SMILES | Mito fusion yeast | Abeta yeast res | FUS suppressor | TDP43 rescue | aSyn rescue
C[C@@H]1OC(c2ccccc2)N(C)[C@H]2C[C@H]3c4[nH]c5cccc(-c6ccccc6)c5c4CCN3C[C@@H]12 (stereo not given in full) | / | / | i | / | /
CCOC(=O)c1cccc(Nc2nc(-c3cccnc3)nc3ccccc23)c1 | 5.4% | i | i | 17.8µM* | 13.9%
Cc1ccc(-c2cccc3[nH]cc(C)c23)s1 | / | / | i | / | /
O=C(NNC(=O)c1csc(-c2cccs2)n1)c1ccc(Cl)cc1 | / | i | i | 22.4µM* | 16.5%
Cc1cccc(Oc2ccc(S(=O)(=O)N3CCCCC3)cc2NC(=O)C2=COCCO2)c1 | 15.8% | i | 28.2µM* | -20.0% | -5.9%
CC(C)C(=O)Nc1ncc(Cc2cccc(Cl)c2)s1 | -9.8% | ? | i | 17.8µM* | 0.6%
CCOC(=O)N1CCN(C(=O)C[C@H]2C[C@@]3(C(=O)OC)C(=C[C@H](C4CCCC4)O[C@@H]3C)N(CCc3ccc(OC)c(OC)c3)C2=O)CC1 | / | / | i | / | /
Clc1ccc(CNc2ncnc3onc(-c4ccc(Cl)cc4)c23)cc1 | / | i | ? | 12.6µM* | /
Fc1ccc(-c2nc3ccc(Cl)cn3c2Cc2cccc(Cl)c2)cc1 | / | i | i | 25.3% | -1.4%
CCOc1ccc(N=C2SC(C(=O)Nc3ccccc3C#N)C(N)=C2C(=O)Nc2ccc(Cl)cc2)cc1 (stereo not given) | -10.5% | i | 35.5µM* | 24.7% | 14.2%
O=C1CC(c2cc(F)ccc2F)c2cc3c(cc2N1)CCC3 (stereo not given) | 7.08µM* | i | i | -23.5% | ?
COc1ccc(C(=O)NCCc2sc(-c3ccc(F)cc3)nc2C)cc1OC | / | i | i | 19.7% | /
CC1CCN(c2nc(-c3ccco3)c3c(c2C#N)CC(C)(C)OC3)CC1 | 0.8% | i | i | 11.2µM* | 3.7%
O=S(=O)(c1cccc(F)c1)N1CCC(Oc2ccc(-n3cnnn3)cc2)CC1 | / | i | i | 16.9% | /
COc1ccc(N(CC(=O)Nc2cccc(N(C)S(C)(=O)=O)c2)S(=O)(=O)c2ccc(C)cc2)cc1 | -1.7% | i | 28.2µM* | 7.0% | 9.4%
COc1ccc(Br)c(C(=O)OCC(=O)NC2CCCCCC2)c1 | 23.2% | i | i | 22.4µM* | 16.2%
CN1CCCc2ccccc21 | / | / | / | / | 3.6%
COc1ccc(-c2nnc(SCC(=O)NCc3ccccc3)nc2-c2ccc(OC)c(OC)c2)cc1OC | / | i | ? | 13.0% | /
Clc1cccc(N2CCN(c3ncnc4c3nc3n4CCCCC3)CC2)c1 | / | i | ? | 17.8µM* | /
COc1nc(NCc2cccnc2)nc(NC2CCCCC2)n1 | 12.6µM* | i | i | 4.7% | 27.0%
O=[N+]([O-])c1ccc(-c2c(-c3ccccc3)ncc3cc(F)ccc23)cc1 | ? | i | ? | 0.0% | -23.0%
CCCCOc1ccc(C(=O)O)cc1 | 4.1% | i | i | ? | -11.8%
C[C@H]1CCCN1c1cccc2c1S(=O)(=O)N1CC[C@@H](C1)O2 | / | / | i | / | /
Cc1ccc(NC(=O)COC(=O)c2ccccc2OCC(=O)Nc2ccc(Br)cc2)c(C)c1 | / | / | / | / | -1.6%
CN(/N=C/c1ccccc1Cl)c1ncc(Cl)cc1C(F)(F)F | -5.5% | i | i | 0.0% | -9.4%
FC(F)(F)c1ccc(-c2nnc(-c3cccnc3)o2)cc1 | 0.1% | i | i | 12.6µM* | 2.7%
CCCN(CC(=O)Nc1cccc(Br)c1)CC(=O)Nc1ccc(F)c(F)c1F | 1.6% | i | i | 14.1µM* | ?
COc1ccc(S(=O)(=O)NCC(c2ccco2)S(=O)(=O)c2ccc(C)cc2)cc1F (stereo not given) | / | i | i | ? | /
CCOc1ccc(-c2[nH]ncc2Oc2ccccc2OCC)c(O)c1 | 12.2% | i | i | 17.8µM* | ?
